# Laboratory results as given in PubChem BioAssay AID1159580 (chemical genetic matrix, 2015).
# Several values for one entry are separate records, joined by “and”; a condition that tells them apart may be missing. Equal values may be shown once. Hit rate of the full screen: of about 5,500 compounds, about 2,000 (36%) were called active. Roughly 18% stayed inconclusive and do not appear here. The list shows a part of the results. A number with no mark means an inactive call. No stated cut-off is given here; in the data, active means normalized growth mostly below about 0.91 (no sharp cut-off); inconclusive means no clear call, values can overlap the other calls; inactive means mostly above about 0.92.
# Assay: chemical genetic growth profiling, strain panel (AID 1159580);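 further: tested at 20 µM; growth read once vehicle control cultures reached saturation at 30 °C; 1 = growth at the plate median or of vehicle wells; lower values mean less growth of the strain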
# Details: S. cerevisiae deletion strains, growth OD
compound,measurement,setting,value
NC(N)=O,normalized growth,"locus YAL013W, strain DEP1, hits give low values",1.02
same,normalized growth,"locus YAL021C, strain ccr4, hits give low values",1.02
same,normalized growth,"locus YAL026C, strain drs2, hits give low values",1.01
same,normalized growth,"locus YAL030W, strain snc1, hits give low values",1.02
same,normalized growth,"locus YBL061C, strain skt5, hits give low values",1.02
same,normalized growth,"locus YBR009C, strain hhf1, hits give low values",0.978
same,normalized growth,"locus YBR021W, strain FUR4, hits give low values",0.953
same,normalized growth,"locus YBR023C, strain chs3, hits give low values",1.02
same,normalized growth,"locus YBR171W, strain sec66, hits give low values",1.03
same,normalized growth,"locus YBR229C, strain ROT2, hits give low values",0.989
same,normalized growth,"locus YBR231C, strain swc5, hits give low values",1.03
same,normalized growth,"locus YBR279W, strain paf1, hits give low values",1.01
same,normalized growth,"locus YCL011C, strain gbp2, hits give low values",0.992
same,normalized growth,"locus YCL016C, strain dcc1, hits give low values",0.984
same,normalized growth,"locus YCL029C, strain bik1, hits give low values",0.991
same,normalized growth,"locus YCL061C, strain MRC1, hits give low values",1.03
same,normalized growth,"locus YCL069W, strain vba3, hits give low values",1
same,normalized growth,"locus YCR088W, strain abp1, hits give low values",1.01
same,normalized growth,"locus YDL005C, strain med2, hits give low values",1.01
same,normalized growth,"locus YDL035C, strain GPR1, hits give low values",1.01
same,normalized growth,"locus YDL040C, strain nat1, hits give low values",1.01
same,normalized growth,"locus YDL074C, strain BRE1, hits give low values",1.07
same,normalized growth,"locus YDL101C, strain DUN1, hits give low values",1
same,normalized growth,"locus YDL134C, strain PPH21, hits give low values",1
same,normalized growth,"locus YDL185W, strain tfp1, hits give low values",0.983
same,normalized growth,"locus YDL192W, strain arf1, hits give low values",0.994
same,normalized growth,"locus YDR001C, strain nth1, hits give low values",1.02
same,normalized growth,"locus YDR069C, strain doa4, hits give low values",1.04
same,normalized growth,"locus YDR101C, strain arx1, hits give low values",0.997
same,normalized growth,"locus YDR137W, strain rgp1, hits give low values",1.03
same,normalized growth,"locus YDR150W, strain NUM1, hits give low values",1.01
same,normalized growth,"locus YDR159W, strain sac3, hits give low values",0.965
same,normalized growth,"locus YDR162C, strain NBP2, hits give low values",1.04
same,normalized growth,"locus YDR195W, strain ref2",1.03
same,normalized growth,"locus YDR297W, strain sur2, hits give low values",1.01
same,normalized growth,"locus YDR318W, strain mcm21, hits give low values",0.998
same,normalized growth,"locus YDR334W, strain swr1, hits give low values",1.01
same,normalized growth,"locus YDR335W, strain msn5, hits give low values",1.01
same,normalized growth,"locus YDR388W, hits give low values",0.985
same,normalized growth,"locus YDR392W, strain spt3, hits give low values",0.959
same,normalized growth,"locus YDR502C, strain sam2, hits give low values",0.997
same,normalized growth,"locus YEL003W, strain gim4, hits give low values",1.01
same,normalized growth,"locus YEL037C, strain rad23, hits give low values",1.01
same,normalized growth,"locus YEL061C, strain CIN8 (second series), hits give low values",1.01
same,normalized growth,"locus YEL061C, strain CIN8, hits give low values",1.05
same,normalized growth,"locus YER015W, strain faa2, hits give low values",1.02
same,normalized growth,"locus YER016W, strain bim1, hits give low values",0.984
same,normalized growth,"locus YER110C, hits give low values",0.989
same,normalized growth,"locus YER111C, strain swi4, hits give low values",1.01
same,normalized growth,"locus YER155C, strain BEM2 (second series), hits give low values",1.01
same,normalized growth,"locus YER155C, strain BEM2, hits give low values",0.988
same,normalized growth,"locus YER167W, strain BCK2, hits give low values",0.983
same,normalized growth,"locus YFR010W, strain ubp6, hits give low values",1.01
same,normalized growth,"locus YGL078C, strain dbp3, hits give low values",0.988
same,normalized growth,"locus YGL086W, strain mad1, hits give low values",0.99
same,normalized growth,"locus YGL167C, strain pmr1, hits give low values",1.02
same,normalized growth,"locus YGL173C, strain kem1, hits give low values",1.02
same,normalized growth,"locus YGL227W, strain vid30, hits give low values",1.02
same,normalized growth,"locus YGL240W, strain doc1, hits give low values",1.03
same,normalized growth,"locus YGL248W, strain PDE1, hits give low values",1
same,normalized growth,"locus YGL253W, strain hxk2, hits give low values",1.01
same,normalized growth,"locus YGR078C, strain PAC10, hits give low values",1.03
same,normalized growth,"locus YGR135W, strain pre9, hits give low values",1
same,normalized growth,"locus YGR229C, strain SMI1, hits give low values",1.03
same,normalized growth,"locus YGR252W, strain gcn5, hits give low values",0.986
same,normalized growth,"locus YHR013C, strain ard1, hits give low values",0.998
same,normalized growth,"locus YHR027C, strain rpn1, hits give low values",1.01
same,normalized growth,"locus YHR030C, strain SLT2, hits give low values",0.986 and 1.01
same,normalized growth,"locus YHR079C, strain IRE1 (second series), hits give low values",0.991
same,normalized growth,"locus YHR079C, strain IRE1, hits give low values",1.01
same,normalized growth,"locus YHR094C, strain hxt1, hits give low values",0.996
same,normalized growth,"locus YHR129C, strain ARP1, hits give low values",0.998
same,normalized growth,"locus YHR142W, strain chs7, hits give low values",1.02
same,normalized growth,"locus YHR200W, strain rpn10, hits give low values",0.994
same,normalized growth,"locus YIL066C, strain RNR3, hits give low values",1.01
same,normalized growth,"locus YIL073C, strain SPO22, hits give low values",1.02
same,normalized growth,"locus YIL125W, strain kgd1, hits give low values",0.987
same,normalized growth,"locus YIR030C, strain dcg1, hits give low values",0.99
same,normalized growth,"locus YJL092W, strain hpr5, hits give low values",1.01
same,normalized growth,"locus YJL095W, strain BCK1 (second series), hits give low values",1.03
same,normalized growth,"locus YJL095W, strain BCK1, hits give low values",1.05 and 1.01
same,normalized growth,"locus YJL115W, strain asf1, hits give low values",1.01
same,normalized growth,"locus YJL129C, strain trk1, hits give low values",1.03
same,normalized growth,"locus YJL134W, strain LCB3, hits give low values",0.99
same,normalized growth,"locus YJL154C, strain vps35, hits give low values",1.01
same,normalized growth,"locus YJL164C, strain tpk1, hits give low values",0.985
same,normalized growth,"locus YJL166W, strain qcr8, hits give low values",1.02
same,normalized growth,"locus YJL168C, strain set2, hits give low values",0.98
same,normalized growth,"locus YJL187C, strain SWE1 (second series), hits give low values",1
same,normalized growth,"locus YJL187C, strain SWE1, hits give low values",1.02
same,normalized growth,"locus YJR043C, strain POL32, hits give low values",1.17 [resistant] (active)
same,normalized growth,"locus YJR066W, strain TOR1, hits give low values",0.951
